Test results as given in PubChem BioAssay (Tox21).
Records with an inconclusive call do not appear. A number with no mark means an inactive call. The source made the active and inactive calls. The call rests on the fitted dose curve; in most records, active means well fitted inhibition curve with a large enough effect in the signal ratio in the repeat runs (not every such curve was filed as active); inconclusive means weak or mixed curves, or effect the other way; inactive means flat fitted curve, though single readings scatter; the % refers to the signal ratio.

Assay: cAMP Responsive Elements (CRE) small molecule antagonists, cell-based qHTS assay (AID 1963591)
Settings: CRE-bla HEK293T, beta-lactamase FRET ratio; series mostly up to 92.4 µM; activity change, negative = inhibition: at the top concentration
Description: U.S. Tox21 Program National Center for Advancing Translational Sciences [NCATS] Division of Preclinical Innovation [DPI] U.S. Environmental Protection Agency [EPA] National Institutes of Environmental Health Sciences [NIEHS] National Toxicology Program [NTP] U.S. Food and Drug Administration [FDA] Tox21 Assay Overview: CREB (cyclic-AMP Responsive Element Binding Protein) is a cellular transcription factor. It binds to certain DNA sequences called cAMP Responsive Elements (CRE) and regulates the transcription of the genes. […] This cell line can be used to find agonists/antagonists of the cyclic AMP signaling pathway. The activation of the report gene under culture conditions can be detected by fluorescence intensity. This cell line has been used to screen the Tox21 10K compound library to […].
Tox21 Assay Protocol Summary: CRE-bla Hek 293T cells were suspended in assay medium (DMEM containing 10% dialyzed FBS, 0.1 mM NEAA, 1 mM sodium pyruvate and 25 mM HEPES) and dispensed at 2,000 cells/4 uL /well into 1536-well black wall/clear bottom plates using a Multidrop Combi (ThermoFisher Scientific, Waltham, MA) dispenser. After the assay plates were incubated at 37 C/5% CO2 for 18 hrs, 23 nL of compounds dissolved in DMSO, positive controls or DMSO only was transferred to the assay plate by a pintool workstation (Kalypsys, San Diego, CA), followed by addition of 1 […] uL of 1.25uM NKH477 (0.25 uM as final concentration) in assay medium using a Flying Reagent Dispenser (Aurora Discovery, San Diego, CA). The plates were incubated at 37 C and 5% CO2 for 3 hrs. Then 1 uL of LiveBLAzer B/G FRET substrate (Invitrogen, Carlsbad, CA) was added to each well using Bioraptr Flying Reagent Dispenser (FRD, Aurora Discovery, San Diego, CA). The plates were incubated at room temperature for 2 h.
On the % scale 0 is the no-effect control and ±100 the full control effect; potency means the concentration at half of the fitted maximal effect.

Row | Compound | activity change, negative = inhibition | Potency
1 | CCC1Nc2cc(Cl)c(S(N)(=O)=O)cc2S(=O)(=O)N1 (stereo not given) | -3.2% [at 42.4 µM] | 
2 | Cc1[nH]cnc1C[C@H]1CCc2c(C)c3ccccc3n2C1=O | 19% | 
3 | CO | -2.64% | 
4 | Cc1ccc(C=O)cc1C | 5.94% | 
5 | CC(=O)Nc1ccccc1O | -2.88% | 
6 | Oc1cccc(Nc2ccccc2)c1 | -12% | 
7 | CCCCC(CC)COC(=O)c1ccccc1 (stereo not given) | -1.39% | 
8 | CCc1ccc(C)cc1 | -3.19% | 
9 | Cc1cccc(C(=O)O)c1O | -6.2% [at 42.4 µM] | 
10 | CCCCCCCCCCCCCCC[C@H](O)[C@@H](N)CO | 2.3% [at 42.4 µM] | 
11 | C=CC(=O)OCCCCCCOC(=O)C=C |  | inactive
12 | C=Cc1c(C)c2cc3[nH]c(cc4nc(cc5nc(cc1[nH]2)C(C)=C5CCC(=O)O)C(CCC(=O)O)=C4C)c(C)c3C=C | 3.91% [at 42.4 µM] | 
13 | CC/C=C/CCCCCCCCCCOC(C)=O | -7.48% | 
14 | CC(=O)OCC(=O)[C@@]1(O)[C@H](OC(C)=O)C[C@H]2[C@@H]3CCC4=CC(=O)C=C[C@]4(C)[C@@]3(F)[C@@H](O)C[C@@]21C | 5.52% [at 42.4 µM] | 
15 | C[C@@H]1C[C@H]2[C@@H]3CCC4=CC(=O)C=C[C@]4(C)[C@@]3(F)[C@@H](O)C[C@]2(C)[C@@]1(O)C(=O)COC(=O)c1ccncc1 | -4.08% [at 42.4 µM] | 
16 | C=CCOCC(O)CS(=O)(=O)O (stereo not given) | -2.98% | 
17 | FC(F)(Cl)C(F)(Cl)Cl | -4.4% | 
18 | CC1=CC(=O)CCC1 | -0.295% | 
19 | NC(=O)c1c(Cl)cccc1Cl | -7.69% | 
20 | CCCOC(=O)CCCCC(=O)OCCC | 2.18% | 

Row | Compound | activity change, negative = inhibition | Potency
21 | COc1cc(C)nc(-n2nc(C)cc2OC)n1 | -14% [at 42.4 µM] | 
22 | Oc1ccc(CCNCCCCCCNCCc2ccccc2)cc1O | 5.32% [at 42.4 µM] | 
23 | Nc1nnc(-c2ccc([N+](=O)[O-])o2)o1 | -9.49% | 
24 | CCCC(=O)O[C@]1(C(=O)COC(=O)CC)CC[C@H]2[C@@H]3CCC4=CC(=O)CC[C@]4(C)[C@H]3[C@@H](O)C[C@@]21C | 0.328% [at 18.9 µM] | 
25 | CCc1cccc(N(C)C(N)=Nc2cccc3ccccc23)c1 | -4.5% [at 42.4 µM] | 
26 | O=C1c2c(O)ccc(O)c2C(=O)c2c(NCCNCCO)ccc(NCCNCCO)c21 |  | 21.1 µM (active)
27 | c1coc(Cn2cccc2)c1 | -1.95% | 
28 | O=S(=O)(O)c1cc(Cl)c(Cl)cc1Cl | 13.3% | 
29 | COc1cc(NC(C)CCCN)c2ncccc2c1 (stereo not given) | -0.269% [at 42.4 µM] | 
30 | Nc1ccc(O)c(N)c1 |  | inactive
31 | CC[N+](CC)(CC(=O)Nc1c(C)cccc1C)Cc1ccccc1 (tested in a mixture with another compound) | 7.1% [at 42.4 µM] | 
32 | C=CCOC(=O)COCCC(C)C | -3.69% | 
33 | C=C/C=C/C=C/CCCCC | 0.0574% [at 18.9 µM] | 
34 | COC=O | 12.8% [at 8.39 µM] | 
35 | O=C1NC(=O)c2cc([N+](=O)[O-])ccc21 | 2.5% | 
36 | O=CC=C(c1ccccc1)c1ccccc1 |  | 24.5 µM (active)
37 | O=S(=O)(Oc1ccc(Cl)cc1)c1ccccc1 | -7.44% | 
38 | N[C@@H](CS)C(=O)O | 5.73% | 
39 | O=C(c1ccccc1)c1ccc(O)cc1 | 2.84% | 
40 | CCCCCCCCCCCCCOS(=O)(=O)O | -8.09% | 
